# Values joined by “and” are separate entries in the source; they are usually repeats but may differ in a detail not shown here. Equal entries are not always repeated. A structure can be active in one record and inactive in another. Active and inactive are the calls of the source. Rule for the calls: active = hit-call score of the fitted dose curve at least 0.9, where 1 is the maximum; inactive = score below 0.9.
# Columns and labels:
# [1] = BSK_CASM3C_SRB: Viability Assessment in the BioMAP Diversity Plus: CASM3C Assay (AID 2283050); settings: primary human coronary artery smooth muscle cells;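 note: total protein by SRB staining as cytotoxicity measure in parallel cultures; cells exposed to compound for 24 h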
# [2] = read-out: Thrombomodulin, THBD (gene 7056); experiment: BSK_CASM3C_Thrombomodulin: BioMAP Diversity Plus: CASM3C Assay for Thrombomodulin Biomarker Activity (AID 2283051); settings: primary human coronary artery smooth muscle cells; actives raise or lower the signal;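 note: thrombomodulin protein level measured by ELISA 24 h after dosing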
# [3] = read-out: Tissue Factor, F3 (gene 2152); experiment: BSK_CASM3C_TissueFactor: BioMAP Diversity Plus: CASM3C Assay for Tissue Factor Biomarker Activity (AID 2283052); settings: primary human coronary artery smooth muscle cells; actives raise or lower the signal;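 note: cell surface tissue factor protein level read by ELISA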
# [4] = read-out: Urokinase-type plasminogen activator receptor (uPAR), PLAUR (gene 5329); experiment: BSK_CASM3C_uPAR: BioMAP Diversity Plus: CASM3C Assay for Urokinase-type plasminogen activator receptor (uPAR) Biomarker Activity (AID 2283054); settings: primary human coronary artery smooth muscle cells; actives raise or lower the signal;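 note: cell-surface uPAR protein level quantified by ELISA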
# [5] = read-out: Vascular cell adhesion molecule 1 (VCAM1), VCAM1 (gene 7412); experiment: BSK_CASM3C_VCAM1: BioMAP Diversity Plus: CASM3C Assay for Vascular cell adhesion molecule 1 (VCAM1) Biomarker Activity (AID 2283055); settings: primary human coronary artery smooth muscle cells; actives raise or lower the signal;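 note: VCAM-1 protein level quantified by ELISA on the cells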
# [6] = read-out: Collagen III, COL3A1 (gene 1281); experiment: BSK_hDFCGF_CollagenIII: BioMAP Diversity Plus: hDFCGF Assay for Collagen III Biomarker Activity (AID 2283056); settings: primary human foreskin fibroblasts; actives raise or lower the signal
# In short: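 ELISA read-out of collagen III from human skin fibroblast cultures sampled 24 h post-dosing. Values were derived by bidirectional fitting relative to the DMSO vehicle control.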
# [7] = read-out: Epidermal growth factor receptor (EGFR), EGFR (gene 1956); experiment: BSK_hDFCGF_EGFR: BioMAP Diversity Plus: hDFCGF Assay for Epidermal growth factor receptor (EGFR) Biomarker Activity (AID 2283057); settings: primary human foreskin fibroblasts; actives raise or lower the signal
# In short: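 ELISA readout of EGFR on human dermal fibroblasts (primary foreskin cells), 24 h post-dosing; bidirectional curve fit vs DMSO baseline, gain or loss of signal scored.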
# [8] = read-out: Interleukin-8 (IL8), CXCL8 (gene 3576); experiment: BSK_hDFCGF_IL8: BioMAP Diversity Plus: hDFCGF Assay for Interleukin-8 (IL8) Biomarker Activity (AID 2283058); settings: primary human foreskin fibroblasts; actives raise or lower the signal
# In short: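 Cells used are human skin primary fibroblasts. Chemical is added, cultures run 24 h, then IL-8 is quantified by ELISA, and gain or loss versus DMSO control is fitted in both directions.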
# [9] = BSK_hDFCGF_Proliferation: Cell Proliferation Assessment in the BioMAP Diversity Plus: hDFCGF Assay (AID 2283059); settings: primary human foreskin fibroblasts;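 note: curves fitted for both rise and fall of signal versus DMSO baseline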
# In short: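 Primary human foreskin fibroblasts, sub-confluent; […]; 10% TCA fix, 0.1% SRB stain, A560 total protein. Gain/loss fitted bidirectionally vs DMSO control.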
# [10] = read-out: Macrophage colony-stimulating factor (MCSF), CSF1 (gene 1435); experiment: BSK_hDFCGF_MCSF: BioMAP Diversity Plus: hDFCGF Assay for Macrophage colony-stimulating factor (MCSF) Biomarker Activity (AID 2283060); settings: primary human foreskin fibroblasts; actives raise or lower the signal
# In short: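 Primary human foreskin fibroblasts dosed with chemical; 24 h later, M-CSF quantified by ELISA; curves fitted in both directions vs DMSO negative control.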
# [11] = BSK_hDFCGF_SRB: Viability Assessment in the BioMAP Diversity Plus: hDFCGF Assay (AID 2283061); settings: primary human foreskin fibroblasts;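 note: cells exposed to compound for 24 h before the read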
# In short: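 Readout is SRB absorbance at 560 nm, reflecting total protein in parallel cultures of human foreskin fibroblasts harvested 24 h after chemical dosing. Activity was fitted bidirectionally relative to DMSO.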
# [12] = read-out: TIMP metallopeptidase inhibitor 1 (TIMP1), TIMP1 (gene 7076); experiment: BSK_hDFCGF_TIMP1: BioMAP Diversity Plus: hDFCGF Assay for TIMP metallopeptidase inhibitor 1 (TIMP1) Biomarker Activity (AID 2283062); settings: primary human foreskin fibroblasts; actives raise or lower the signal
# In short: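 Human skin fibroblasts (primary), hDFCGF system; compound exposure 24 h; TIMP-1 by ELISA; bidirectional fit vs DMSO negative control; overt cytotoxicity by SRB in parallel wells.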
# [13] = read-out: Monokine induced gamma interferon (MIG), CXCL9 (gene 4283); experiment: BSK_hDFCGF_MIG: BioMAP Diversity Plus: hDFCGF Assay for Monokine induced gamma interferon (MIG) Biomarker Activity (AID 2283063); settings: primary human foreskin fibroblasts; actives raise or lower the signal
# In short: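 Chemicals were added to primary human foreskin fibroblast cultures, which were sampled 24 h later. MIG levels were then quantified by ELISA and responses fitted in both directions relative to DMSO.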
# [14] = read-out: Matrix Metallopeptidase 1 (MMP1), MMP1 (gene 4312); experiment: BSK_hDFCGF_MMP1: BioMAP Diversity Plus: hDFCGF Assay for Matrix Metallopeptidase 1 (MMP1) Biomarker Activity (AID 2283064); settings: primary human foreskin fibroblasts; actives raise or lower the signal
# In short: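 ELISA read-out of MMP1 from human foreskin fibroblasts (primary skin cells), 24 h post-dose. Gain or loss of signal was fitted bidirectionally versus DMSO negative control; cytotoxicity was checked by SRB in parallel cultures.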
# [15] = read-out: Vascular cell adhesion molecule 1 (VCAM1), VCAM1 (gene 7412); experiment: BSK_hDFCGF_VCAM1: BioMAP Diversity Plus: hDFCGF Assay for Vascular cell adhesion molecule 1 (VCAM1) Biomarker Activity (AID 2283065); settings: primary human foreskin fibroblasts; actives raise or lower the signal;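 for AC50: VCAM-1 protein level quantified by ELISA after 24 h chemical exposure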
# In short: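 Human foreskin fibroblast primary cells, chemical exposure 24 h; VCAM-1 by ELISA; bidirectional fit, DMSO = negative control/baseline.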
# [16] = read-out: Plasminogen activator inhibitor-1 (PAI1), SERPINE1 (gene 5054); experiment: BSK_hDFCGF_PAI1: BioMAP Diversity Plus: hDFCGF Assay for Plasminogen activator inhibitor-1 (PAI1) Biomarker Activity (AID 2283066); settings: primary human foreskin fibroblasts; actives raise or lower the signal
# In short: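 ELISA readout of PAI-1 from primary human skin fibroblast cultures, 24 h after compound addition. Gain or loss of signal was fitted bidirectionally against DMSO baseline.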
# [17] = read-out: Intercellular Adhesion Molecule 1 (ICAM1), ICAM1 (gene 3383); experiment: BSK_KF3CT_ICAM1: BioMAP Diversity Plus: KF3CT Assay for Intercellular Adhesion Molecule 1 (ICAM1) Biomarker Activity (AID 2283067); settings: primary human keratinocytes with fibroblasts; actives raise or lower the signal
# In short: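 ICAM-1 levels are measured by ELISA 24 h after dosing a primary human co-culture of keratinocytes and foreskin fibroblasts. Activity in either direction is fitted relative to DMSO vehicle.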
# [18] = read-out: Interferon-gamma inducible Protein 10 (IP10), CXCL10 (gene 3627); experiment: BSK_KF3CT_IP10: BioMAP Diversity Plus: KF3CT Assay for Interferon-gamma inducible Protein 10 (IP10) Biomarker Activity (AID 2283068); settings: primary human keratinocytes with fibroblasts; actives raise or lower the signal
# In short: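 In a primary skin co-culture of keratinocytes and fibroblasts, IP-10 is quantified by ELISA at 24 h after dosing. SRB staining of parallel wells monitors overt toxicity. Curves are fitted both directions against DMSO.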
# [19] = BSK_KF3CT_SRB: Viability Assessment in the BioMAP Diversity Plus: KF3CT Assay (AID 2283069); settings: primary human keratinocytes with fibroblasts;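 note: total protein by sulforhodamine B staining as a cytotoxicity measure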
# In short: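 SRB read-out at 560 nm (0.1% stain, TCA-fixed cells) gauges overt cytotoxicity in a human skin keratinocyte–fibroblast co-culture 24 h post-dosing. Signal change was fitted bidirectionally relative to DMSO control.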
# [20] = read-out: Interferon-gamma inducible Protein 10 (IP10), CXCL10 (gene 3627); experiment: BSK_hDFCGF_IP10: BioMAP Diversity Plus: hDFCGF Assay for Interferon-gamma inducible Protein 10 (IP10) Biomarker Activity (AID 2283053); settings: primary human foreskin fibroblasts; actives raise or lower the signal
# In short: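 ELISA read-out of IP-10 (CXCL10) from primary human skin fibroblasts, 24 h after compound addition. Gain or loss of signal versus DMSO baseline, bidirectional curve fitting.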
compound,measurement,setting,value
C=CC(=O)OCC(F)(F)C(F)(F)C(F)(F)COC(=O)C=C,AC50,[1],44.9 µM (active) and 28.3 µM (active)
same,AC50,[2],7.48 µM (active) and 7.64 µM (active)
same,AC50,[3],7.91 µM (active)
same,outcome,[3],inactive
same,AC50,[4],48.3 µM (active) and 47.6 µM (active)
same,AC50,[5],30 µM (active) and 25.8 µM (active)
same,AC50,[6],5.04 µM (active) and 1.49 µM (active)
same,outcome,[7],inactive
same,AC50,[8],3.92 µM (active) and 4.38 µM (active)
same,AC50,[9],111 nM (active) and 1.28 µM (active)
same,AC50,[10],2.55 µM (active) and 1.94 µM (active)
same,AC50,[11],2.51 µM (active) and 2.73 µM (active)
same,AC50,[12],2.37 µM (active) and 737 nM (active)
same,AC50,[13],918 nM (active) and 499 nM (active)
same,AC50,[14],5.8 µM (active) and 4.94 µM (active)
same,AC50,[15],2.35 µM (active) and 1.96 µM (active)
same,AC50,[16],3.85 µM (active) and 3.09 µM (active)
same,AC50,[17],21.8 µM (active) and 21.3 µM (active)
same,AC50,[18],28.4 µM (active) and 17.6 µM (active)
same,AC50,[19],36.6 µM (active) and 41.6 µM (active)
CCN(CC)c1ccc(N=Nc2ccccc2)cc1,AC50,[1],20 µM (active)
same,AC50,[2],11.3 µM (active)
same,outcome,[3],inactive
same,outcome,[20],inactive
same,outcome,[4],inactive
same,AC50,[5],3.04 µM (active)
same,AC50,[6],3.65 µM (active)
same,outcome,[7],inactive
same,outcome,[8],inactive
same,AC50,[9],8.62 µM (active)
same,outcome,[10],inactive
same,outcome,[11],inactive
same,outcome,[12],inactive
same,outcome,[13],inactive
same,AC50,[15],20 µM (active)
same,outcome,[16],inactive
same,outcome,[17],inactive
same,outcome,[19],inactive
NC(=O)C(F)(F)C(F)(F)C(F)(F)C(F)F,outcome,[1],inactive
same,outcome,[2],inactive
same,outcome,[3],inactive
same,outcome,[20],inactive
same,outcome,[4],inactive
same,outcome,[5],inactive
same,outcome,[6],inactive
same,outcome,[7],inactive
same,outcome,[8],inactive
same,outcome,[9],inactive
same,outcome,[10],inactive
same,outcome,[11],inactive
same,outcome,[12],inactive
same,outcome,[13],inactive
same,outcome,[15],inactive
same,outcome,[16],inactive
same,outcome,[17],inactive
same,outcome,[19],inactive
